Most compounds without a hit are left out; they make up all but 28% or so of the library.
CYP2C9 inh – blockers of cytochrome P450 2C9 activity – biochemical, luminescence, ADME assay, primary screen | P11712 | 96,000 compounds, 20% hits | inhibition, % at 5 µM | CYP2C9 Supersomes, luciferin-H conversion | AID 777, 2007;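 active = blocking of liver enzyme CYP2C9 beyond about 50% at 5 µM, limit read from the data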
CYP2C19 activ – human CYP2C19 activators, primary screen, biochemical, luminescence | recombinant CYP2C19, luciferin-H EGE luminescence; active compounds read high; 0 = fully inhibited enzyme, 1 = untreated enzyme | activation factor at 5 µM | 96,000 tested, under 10 active;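 active = activation factor of at least 2 at 5 µM in the primary screen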;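 note: 0 = wells with 2.5 mM tranylcypromine and 1 = vehicle-only wells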
hDAT+cocaine – changed hDAT dopamine uptake under cocaine IC80, either direction, primary screen, cocaine antagonist project, cell-based, LLC-PK1 hDAT, [14C]-dopamine uptake, MLSMR. Sodium-dependent dopamine transporter (Homo sapiens), Q01959. LLC-PK1 hDAT cells, [14C]-dopamine uptake with cocaine IC80; actives deviate in either direction. B-score at 10 µM. 110,000 compounds, 1.3% hits. AID 449768, 2010;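 active = Z score or B-score, a plate-position-corrected score, falls beyond the plate's 99.7% confidence bounds, in either direction; inactive = both scores lie inside the 99.7% bounds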;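 note: scored against the spread of the other compound wells on the same plate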
Target sequence (Q01959 whole entry, looked up): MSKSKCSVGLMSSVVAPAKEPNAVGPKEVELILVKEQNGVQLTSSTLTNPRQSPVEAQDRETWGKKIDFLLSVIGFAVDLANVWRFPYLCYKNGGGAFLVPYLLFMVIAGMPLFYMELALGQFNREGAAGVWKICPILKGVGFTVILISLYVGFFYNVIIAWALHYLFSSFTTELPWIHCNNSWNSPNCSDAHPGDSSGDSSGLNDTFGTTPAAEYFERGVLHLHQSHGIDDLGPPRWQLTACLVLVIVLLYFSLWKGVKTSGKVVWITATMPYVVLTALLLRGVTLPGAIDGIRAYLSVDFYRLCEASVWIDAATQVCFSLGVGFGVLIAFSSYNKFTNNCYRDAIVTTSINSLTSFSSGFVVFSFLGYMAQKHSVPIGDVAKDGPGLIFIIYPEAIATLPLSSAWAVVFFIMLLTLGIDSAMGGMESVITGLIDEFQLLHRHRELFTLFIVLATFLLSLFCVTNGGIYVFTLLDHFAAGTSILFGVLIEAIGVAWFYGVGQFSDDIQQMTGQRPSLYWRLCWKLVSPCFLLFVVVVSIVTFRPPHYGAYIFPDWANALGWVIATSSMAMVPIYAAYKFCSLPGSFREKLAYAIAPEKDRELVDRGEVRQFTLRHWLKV
CYP2C9 act – human CYP2C9 activators, primary screen, biochemical, luminescence | 96,000 compounds, 1.4% hits | AID 1024, 2008 | recombinant CYP2C9, luciferin-H conversion; active compounds read high; factor 1 = untreated enzyme, 0 = blocked | activation factor at 5 µM;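 active = activation factor of 2 or more for CYP2C9 at a 5 µM dose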;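 note: 0 = sulfaphenazole-blocked wells and 1 = vehicle-only wells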
CYP2C19 inh – blockers of cytochrome P450 2C19 activity – biochemical, luminescence, ADME assay, primary screen | P33261 | CYP2C19 Supersomes, luciferin-H EGE luminescence, 30 min | inhibition, % at 5 µM | 96,000 compounds, 21% hits | AID 778, 2007;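 active = CYP2C19 inhibition above a set limit at 5 µM in the primary screen, cut at about 50% in these data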;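 note: plate controls were negative control wells for no effect and 2.5 mM tranylcypromine positive control for full effect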
D1 allo mod – D1 CRE-luciferase signal change, two-sided – cell-based, HEK293 D1, dopamine EC30, D1 allosteric modulator project, primary screen; 58,000 compounds, 5.9% hits; B-score at 10 µM; dopamine EC30 potentiation; actives deviate in either direction;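 active = luminescence count or its row- and column-corrected plate score outside the 99.7% band of the plate's sample wells, on either side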
* = called active by the depositor; nt = no result shown.

SMILES	CYP2C9 inh	CYP2C19 activ	hDAT+cocaine	CYP2C9 act	CYP2C19 inh	D1 allo mod
Cc1occc1C(=O)Nc1ccc(S(=O)(=O)N2CCN(C)CC2)cc1	21	0.8	-2.1	0.8	16	nt
Cc1ccccc1N1C(=O)CC(N(O)c2ccccc2)C1=O (stereo not given)	-20	0.3	0.039	1.2	74*	-0.4
CCCN(CCC)CCCNc1ccc2nnc(-c3ccc(F)cc3)n2n1	3	0.9	-0.33	1	9	nt
Cc1cc(C)cc(OC(=O)CS(=O)c2ccc(C(F)(F)F)cc2[N+](=O)[O-])c1 (stereo not given)	-102	1	0.88	2*	-3	nt
CCCn1c(NCc2c[nH]c3ccccc23)nc2ccccc21	32	0.3	0.82	0.7	71*	nt
CCC(=O)Nc1ccc(NC(=O)CN2CCCC(C)C2)c(Cl)c1 (stereo not given)	6	1	0.28	0.9	3	-0.057
O=C(c1ccco1)N(Cc1ccc([N+](=O)[O-])cc1)c1ccc(Cl)cc1	94*	0.7	0.56	0.1	26	nt
CCOc1ccc(NC(c2ccccn2)c2oc(CO)cc(=O)c2O)cc1 (stereo not given)	nt	nt	-0.54	nt	nt	nt
C=CCc1ccccc1OCC(O)CN1CCN(c2ccccc2F)CC1 (stereo not given)	55*	0.3	-0.14	0.5	66*	-4.6*
Cc1cc(C)c(S(=O)(=O)NNC(=O)C2CCN(Cc3ccccc3)CC2)c(C)c1	-30	1.1	0.075	1.3	-10	nt
CCCn1nc(NC(=O)CC(C)C)c2cc3ccccc3nc21	28	0.9	-0.046	0.7	12	nt
CCOC(=O)CN1C(=O)N[C@@H](c2cccc(C(F)(F)F)c2)[C@H](C(C)=O)[C@H]1C	nt	nt	0.23	nt	nt	nt
O=C(NCCN1CCCC1)c1ccc2c(=O)n(CCc3ccccc3)c(=O)[nH]c2c1	13	0.8	-8.2*	0.9	18	-3.7*
CCOC(=O)N1CCN(C(=O)COc2ccc(S(=O)(=O)NCc3ccccc3)cc2)CC1	20	1	-1.4	0.8	-4	nt
O=C(Nc1cccc2nsnc12)c1ccc(-c2cccc(Cl)c2)o1	7	0.9	-0.57	0.9	14	nt
O=C(CCn1[nH]c(=O)c2ccccc2c1=O)OC1CCCCC1	23	0.2	-0.11	0.8	81*	-0.062
O=C(O)CSc1nnc(Cn2cnc3ccccc32)n1CCc1ccccc1	13	1	-0.22	0.9	-2	-0.39
COc1ccc(-c2cc(C(=O)OCC(=O)N(C)C)c3ccccc3n2)cc1	72*	0.1	0.37	0.3	88*	0.64
CCOC(=O)C(O)(NC(=O)c1cccnc1)C(F)(F)F (stereo not given)	-13	0.9	-0.75	1.1	7	0.22
N/C(=N\S(=O)(=O)c1ccc(Cl)s1)c1ccccc1	43	0	-0.23	0.6	97*	0.35
CCOC(=O)C(C(=O)OCC)N(C#N)c1nc(SC)nc(N(C)C)n1	-4	0.5	1.2	1	46	0.5
CC1CCN(S(=O)(=O)c2ccc(S(=O)(=O)NCC3COCCO3)cc2)CC1 (stereo not given)	3	0.4	0.0011	1	60*	0.024
Cc1sc(-c2ccccn2)nc1OC(=O)c1cccc(Cl)c1Cl	72*	1	-0.95	0.3	-2	nt
CC(CC1C(C#N)=C(N)OC2=C1C(=O)CCC2)c1ccccc1 (stereo not given)	88*	0.1	nt	0.1	93*	-0.7
O=C(Oc1ccc(-c2nnco2)cc1)N1CCCCC1	30	0.2	0.069	0.7	77*	0.76
SMILES	CYP2C9 inh	CYP2C19 activ	hDAT+cocaine	CYP2C9 act	CYP2C19 inh	D1 allo mod
Nc1nnc(SCC(=O)N2CCN(c3cccc(Cl)c3)CC2)n1-c1ccccc1	nt	nt	-0.011	nt	nt	nt
c1ccc(-n2ncc3c(NCc4ccccn4)ncnc32)cc1	70*	0.6	1.2	0.3	42	-0.77
CCn1cc(SCC(=O)Nc2cc(C)on2)c2ccccc21	14	0.4	-0.12	0.9	55*	-0.054
COC(=O)CC1COc2ccccc2N1C(=O)c1ccc(C(C)(C)C)cc1 (stereo not given)	77*	0.7	-1.5	0.2	34	nt
Cc1cc(C)nc(SCCC(=O)Nc2ccccc2C)n1	-67	0.8	0.9	1.7	22	nt
COc1ccc(N2CCN(C(=O)Cc3ncc(C(F)(F)F)cc3Cl)CC2)cc1	-26	0.9	0.39	1.3	6	nt

From PubChem BioAssay
